Test results taken from publication PMC13494018.

B1: design_617_b3fadc1d-0db4-4da8-8433-818493aa2ab2_1728_dldesign_0_cycle1_af2pred (protein)
chain: GAALAARHGAAAARGALQGTVEEAAAQLANGLKIAAQLAPADGAAYRAAVLAVIAQASPERAAAILALAG
B2: design_617_b3fadc1d-0db4-4da8-8433-818493aa2ab2_1785_dldesign_0_cycle1_af2pred (protein)
chain: EAEEYYKKGKEYSAKGDELYKAGKYEEAIKYYQKAANYYSKASILLTKAGGDQEKIDEANANLAKALENLEKASRALREAREKEEK
B3: design_617_b3fadc1d-0db4-4da8-8433-818493aa2ab2_1817_dldesign_0_cycle1_af2pred (protein)
chain: AEEERMRAAIREIAAAAAAEVEAWAKAHPAADQAEWFAALQAAGEKAAEAMAAIDPRYAPEARALAMALGAGAVQRVKA
B4: design_617_b3fadc1d-0db4-4da8-8433-818493aa2ab2_1885_dldesign_0_cycle1_af2pred (protein)
chain: AEAAKKGEEAVKKAEEAKKKAEAAAAKLPASVADPVKAAADALVASAKAHAEAGNTESAEATAEVLAGMAEGTKARADALAA
B5: design_617_b3fadc1d-0db4-4da8-8433-818493aa2ab2_1940_dldesign_0_cycle1_af2pred (protein)
chain: MEEYRARAEELLEKAKKAAEGENGVGDVGELAVEMAKLAAEAEKASPEAGAYARAALVEISQLAIEAAKRKAA
B6: design_617_b3fadc1d-0db4-4da8-8433-818493aa2ab2_1993_dldesign_0_cycle1_af2pred (protein)
chain: PSVEEIGQALLDNLKKTLEEAVKASLEEAKGYAAQAAALYIGAHGASPEYGKQAEEIVKKAIKELEKKDPEKAKILKEAIEKAEALL
B7: design_617_b3fadc1d-0db4-4da8-8433-818493aa2ab2_2043_dldesign_0_cycle1_af2pred (protein)
chain: DLVEKYREEALAEAEKLVKEGVSPEEAAEILMEKAREYFAQAAKASPEVAVKLIAKAEGYALAAKEIRERL
B8: design_617_b3fadc1d-0db4-4da8-8433-818493aa2ab2_2293_dldesign_0_cycle1_af2pred (protein)
chain: AEEALKLLKEAKKKAEEALKLAEKGGDPEEIKALVNEALSLATKGSAQAVKHPEIAPLGNAVLGYAVDVAERVEELLKERE
B9: design_617_b3fadc1d-0db4-4da8-8433-818493aa2ab2_2347_dldesign_0_cycle1_af2pred (protein)
chain: AAAEQAAREALQGRALEKMKEYVDKLVALAKETGSEAALEAAQQVASLFTQAIIAAQQDLAAGRAALAQGEALAKAAIAALE
B10: design_617_b3fadc1d-0db4-4da8-8433-818493aa2ab2_2360_dldesign_0_cycle1_af2pred (protein)
chain: AAAQAQAQQIVDQTRAAVEEARAMAEDGATAAAAAERAAAVARQASAAIPQALAASPQIAGQLAQVALDATRVEAEARRNAA
B11: design_617_b3fadc1d-0db4-4da8-8433-818493aa2ab2_2366_dldesign_0_cycle1_af2pred (protein)
chain: GLEKALKELKKVAEATAAAATAADPAMKPTADLLKKAAERAAAGDAETALANLNTILVLADSIAAVDPAAAKKLKEAAEKAIKIAR
B12: design_617_b3fadc1d-0db4-4da8-8433-818493aa2ab2_2387_dldesign_0_cycle1_af2pred (protein)
chain: AAAAEGELLGKLIELARRASKLDPETANLILSGLGLYGVDPEAGVKKLLEAAELAKKAGHEELAKEIKELAEKLAAVSAA
B13: design_618_d4ffd631-0ea2-432e-ba0f-bd3d6297b2a0_93_dldesign_0_cycle1_af2pred (protein)
chain: MEEVKALIARAAELLAAAAADPSTAGEKVTEAIRLLAEAAALDPSIAPLANEAMALATRGLVTGPEGLAAAEEATKAVLEAV
B14: design_618_d4ffd631-0ea2-432e-ba0f-bd3d6297b2a0_110_dldesign_0_cycle1_af2pred (protein)
chain: AGAAAAEEIRALVDKAIADPATAPEYTARAAEIARAADPRLAGVGQAILAAAERLAAGSPEEAARHAAQMRELTDVVVATLLG
B15: design_618_d4ffd631-0ea2-432e-ba0f-bd3d6297b2a0_140_dldesign_0_cycle1_af2pred (protein)
chain: NEDLTKAGEKVVETQRTASEAARTSGDPAVAAEMNAIANAAIKALQAGVATGDYKTALETTEKLLKEAKAKLKEVK
B16: design_618_d4ffd631-0ea2-432e-ba0f-bd3d6297b2a0_165_dldesign_0_cycle1_af2pred (protein)
chain: AAAAAKVAVAAAKSMIKQAKKFLEEGEKSGDLKLVESAKKLAEQAKNLAKFAIANPATKEEGEKLEKEAEEVKKKAEEAEKKIK
B17: design_618_d4ffd631-0ea2-432e-ba0f-bd3d6297b2a0_170_dldesign_0_cycle1_af2pred (protein)
chain: AAAAAAADAEAAALAKGFVEEAKKKIEALLKAGAPEEELLAEASRVAAKAIRTFAALGWNGSHAVAAVKAITEEAKKAIEKLRA
B18: design_618_d4ffd631-0ea2-432e-ba0f-bd3d6297b2a0_220_dldesign_0_cycle1_af2pred (protein)
chain: DKEEAVKLAEEGAEVALKLADKRVGAVTAAAFRGLARSIRAAEDPEDIAKIAEVAKGMKAWAEAQLKATA
B19: design_618_d4ffd631-0ea2-432e-ba0f-bd3d6297b2a0_318_dldesign_0_cycle1_af2pred (protein)
chain: MEKKEELKKKAEEAIKKLKKLKEEGASPEEINKALAEAVELAKEAAEAGDSETANRLLSEAGRLSIEALKNHAA
B20: design_618_d4ffd631-0ea2-432e-ba0f-bd3d6297b2a0_400_dldesign_0_cycle1_af2pred (protein)
chain: SSSLIDRLTGIALKGLSIAQGVLDKVEAGEATPEEIEEGIKAAEESEKAAKELSKLLAAQPAASEYYKKLAERAKEYKEKLKKALA
B21: design_618_d4ffd631-0ea2-432e-ba0f-bd3d6297b2a0_442_dldesign_0_cycle1_af2pred (protein)
chain: AAATRATADAALAELERVGEVAVTVAKSALEAGFSKETALKIGTSLVENVVTGATAAVADDPAAQARIRAAGERIKEEIRKAL
B22: design_618_d4ffd631-0ea2-432e-ba0f-bd3d6297b2a0_472_dldesign_0_cycle1_af2pred (protein)
chain: MNEAQRIAAARGAARVAAAAAEKDPALGKAILAGAAATFADSPAALKALAATAREEAEKASPEAGAALKAAAAEVEAAAA
B23: design_618_d4ffd631-0ea2-432e-ba0f-bd3d6297b2a0_687_dldesign_0_cycle1_af2pred (protein)
chain: AAAQQLAVQSATAFARQAIAAAQAALELAKADPSAKEEIERLLNQARASLQNALLVGQSSPEAAAIAQEAQATVEKLAAETAKAAAA
B24: design_618_d4ffd631-0ea2-432e-ba0f-bd3d6297b2a0_719_dldesign_0_cycle1_af2pred (protein)
chain: AAALAEVQEKALEAAKKASELAREARKAGDEEKAKKFEELMNTLMSAAGAAAQDLEAAKEKIDKAIKEIEELAKN
B25: design_618_d4ffd631-0ea2-432e-ba0f-bd3d6297b2a0_729_dldesign_0_cycle1_af2pred (protein)
chain: AKEEVVEQAKQVAEAALALAKQVSPEWEKKAKEALELVEKAKEGNLEEAQKVAGEVMRIAAEVLAAYTAKQA
B26: design_618_d4ffd631-0ea2-432e-ba0f-bd3d6297b2a0_776_dldesign_0_cycle1_af2pred (protein)
chain: GAEEELKKAEEMGEIAESIAKQAAKASGSKEAKELLKKAKELVKKAKENAKDKEKIKELLKELSRLAGQAAKQLIAALK
B27: design_618_d4ffd631-0ea2-432e-ba0f-bd3d6297b2a0_800_dldesign_0_cycle1_af2pred (protein)
chain: MSEAAKEVAELAEYVSKQAKEAGNEEAAKLAKEGAELAKEGAKDPSTAGEKIAEALKLYIQASQQLVAYQQA
B28: design_618_d4ffd631-0ea2-432e-ba0f-bd3d6297b2a0_848_dldesign_0_cycle1_af2pred (protein)
chain: MERAISLGKAAAVAGIAGSTAALKNIVKTIAKLSPEEAKKAAEVAAKEIIKAPNAKEMLKAAADAAKEVGTESGKAAAEVFEKAAKKA
B29: design_618_d4ffd631-0ea2-432e-ba0f-bd3d6297b2a0_931_dldesign_0_cycle1_af2pred (protein)
chain: AAAAEAALARAVAVLGRAFQQAVASPDLAEADALLDAGLAEALAITAADPEAAAAVRRLAAQMRAKVRELVS
B30: design_618_d4ffd631-0ea2-432e-ba0f-bd3d6297b2a0_941_dldesign_0_cycle1_af2pred (protein)
chain: SEEVKKALEEVEKLLDEAIKAAKAGDIGTAAVLLAKAAAIADKAHPEAGAVIRQGLAEAIAAAADPEKAAKVIEEAREKVKKILEA
B31: design_618_d4ffd631-0ea2-432e-ba0f-bd3d6297b2a0_955_dldesign_0_cycle1_af2pred (protein)
chain: AAASEIMAKFAAGVAKNVAAVLKEDPEKGIEVGKKLAEIILAADPQAGAKLAQAFAEYVKKYAPLIPADKKAAAEAYFNALAEKGA
B32: design_618_d4ffd631-0ea2-432e-ba0f-bd3d6297b2a0_1130_dldesign_0_cycle1_af2pred (protein)
chain: AEAVAKAALTSAKNLAEMAIRLAESGEKLEEAKKALEVAKAMAEQAEKLNPKYGKEAKAAVEKAEKKLKEAE
B33: design_618_d4ffd631-0ea2-432e-ba0f-bd3d6297b2a0_1177_dldesign_0_cycle1_af2pred (protein)
chain: AQATLASAQALTNAAETALKTSPEYAPLALQLAQQGIELAKQAAKEGAKEDPATAKEAKEVQKKAEEVAKQAQKILA
B34: design_618_d4ffd631-0ea2-432e-ba0f-bd3d6297b2a0_1274_dldesign_0_cycle1_af2pred (protein)
chain: MSPEEAKAQAEELAKQAKENKAKALATVADPAKAGEHIVQIAKNAAALQRIAAEVPEVAAYAKAKAREASKYLAEASTAAAAA
B35: design_618_d4ffd631-0ea2-432e-ba0f-bd3d6297b2a0_1320_dldesign_0_cycle1_af2pred (protein)
chain: AAAEAAAAAVRAATAAGVARVEALAAAAGDAEVAALARAEAARIREVGAVLEEIARATGPFGGEVGLKSVATVTANAEARIAEAA
B36: design_618_d4ffd631-0ea2-432e-ba0f-bd3d6297b2a0_1447_dldesign_0_cycle1_af2pred (protein)
chain: MQGHIDRLNRGAEAALAAAESGEITEEQARIIRNGAMIAYDAAEAYEKTTRAAELLQTTPEGREEGGKILRELAEKMLARAKELL
B37: design_618_d4ffd631-0ea2-432e-ba0f-bd3d6297b2a0_1565_dldesign_0_cycle1_af2pred (protein)
chain: MEEELKKIEEVKELGKKIGEELAKKILEYAKENASLPIEEILRKMVEMTREAVEKIYKLIPSELAEIGARIVWGAGSQAMIQGVRLIG
B38: design_618_d4ffd631-0ea2-432e-ba0f-bd3d6297b2a0_1622_dldesign_0_cycle1_af2pred (protein)
chain: SKEEREKIYKEALKNLEKMGTLLLDLAAQGSAADVAAAKAAIEEAKKLIEEAKKANPEEAKKLAKEAHDILSKALAAVSKSVIA

What follows are binders tested against CD276, Q5ZPR3.
Chain of CD276, Q5ZPR3 (Q5ZPR3 whole entry): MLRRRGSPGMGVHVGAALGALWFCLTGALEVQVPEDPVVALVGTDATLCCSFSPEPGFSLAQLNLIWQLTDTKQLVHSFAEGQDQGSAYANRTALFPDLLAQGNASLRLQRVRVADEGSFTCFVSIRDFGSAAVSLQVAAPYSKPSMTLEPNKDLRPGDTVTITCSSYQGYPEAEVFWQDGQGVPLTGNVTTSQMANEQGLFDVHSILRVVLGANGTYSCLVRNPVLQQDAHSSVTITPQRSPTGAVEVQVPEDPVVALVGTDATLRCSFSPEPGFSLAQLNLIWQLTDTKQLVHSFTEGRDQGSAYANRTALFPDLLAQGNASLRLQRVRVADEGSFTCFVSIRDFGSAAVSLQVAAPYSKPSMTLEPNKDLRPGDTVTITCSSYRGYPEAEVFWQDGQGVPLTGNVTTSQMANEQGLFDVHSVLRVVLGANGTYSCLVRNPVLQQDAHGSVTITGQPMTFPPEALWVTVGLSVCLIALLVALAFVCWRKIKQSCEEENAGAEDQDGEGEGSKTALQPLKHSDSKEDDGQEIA

Row | Binder | binding in a display sort
1 | B1 | not found (inactive)
2 | B2 | not found (inactive)
3 | B3 | not found (inactive)
4 | B4 | not found (inactive)
5 | B5 | not found (inactive)
6 | B6 | not found (inactive)
7 | B7 | not found (inactive)
8 | B8 | not found (inactive)
9 | B9 | not found (inactive)
10 | B10 | not found (inactive)
11 | B11 | not found (inactive)
12 | B12 | not found (inactive)
13 | B13 | not found (inactive)
14 | B14 | not found (inactive)
15 | B15 | not found (inactive)
16 | B16 | not found (inactive)
17 | B17 | not found (inactive)
18 | B18 | not found (inactive)
19 | B19 | not found (inactive)

Row | Binder | binding in a display sort
20 | B20 | not found (inactive)
21 | B21 | not found (inactive)
22 | B22 | not found (inactive)
23 | B23 | not found (inactive)
24 | B24 | not found (inactive)
25 | B25 | not found (inactive)
26 | B26 | not found (inactive)
27 | B27 | not found (inactive)
28 | B28 | not found (inactive)
29 | B29 | not found (inactive)
30 | B30 | not found (inactive)
31 | B31 | not found (inactive)
32 | B32 | not found (inactive)
33 | B33 | not found (inactive)
34 | B34 | not found (inactive)
35 | B35 | not found (inactive)
36 | B36 | not found (inactive)
37 | B37 | not found (inactive)
38 | B38 | not found (inactive)
